Reference: the supplement of paper PMC10849652
Targets with a hit are over-represented here; the source holds about 7,900 in all. About 0.6% of all pairs of compound and target were hits.

Compound: C1CN(CCC1(CC2=CC=C(C=C2)Cl)N)C3=NC=NC4=C3C=CN4
Experiment: log2 fold change, soluble protein after heating vs DMSO (PISA); higher = thermal stabilisation; K562 cells, 10 uM, 30 min; active = over 0.2 and 3.5 SD of the protein, either way, in both replicates (recomputed)
Procedure, shortened: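 For each measurement, 10 μM compound was applied for 30 min to K562 cells at 2×10^6 cells/mL. Aliquots were heated for 3 min across 48°C-58°C, pooled, and extracted in PBS with 0.5% NP-40 at 4°C; the supernatant after 21,000xg for 90 min was soluble protein. This was quantified by TMTpro 16plex LC-MS/MS with channel sums equalised, and thermal stability was reported relative to control samples from duplicates, on a log2 fold-change scale.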

Chain of UniProt P21283 (P21283 whole entry, looked up): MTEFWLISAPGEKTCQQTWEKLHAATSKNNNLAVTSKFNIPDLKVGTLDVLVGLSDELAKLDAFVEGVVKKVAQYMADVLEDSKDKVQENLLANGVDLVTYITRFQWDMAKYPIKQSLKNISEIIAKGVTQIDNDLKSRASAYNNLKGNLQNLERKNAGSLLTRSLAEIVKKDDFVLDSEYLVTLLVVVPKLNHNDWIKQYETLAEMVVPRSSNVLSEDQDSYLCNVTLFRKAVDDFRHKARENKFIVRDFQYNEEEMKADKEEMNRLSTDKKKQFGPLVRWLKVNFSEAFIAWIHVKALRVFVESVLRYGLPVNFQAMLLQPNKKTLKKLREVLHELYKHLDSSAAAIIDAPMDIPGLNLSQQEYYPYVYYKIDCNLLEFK
Chain of UniProt Q9P287 (Q9P287 whole entry, looked up): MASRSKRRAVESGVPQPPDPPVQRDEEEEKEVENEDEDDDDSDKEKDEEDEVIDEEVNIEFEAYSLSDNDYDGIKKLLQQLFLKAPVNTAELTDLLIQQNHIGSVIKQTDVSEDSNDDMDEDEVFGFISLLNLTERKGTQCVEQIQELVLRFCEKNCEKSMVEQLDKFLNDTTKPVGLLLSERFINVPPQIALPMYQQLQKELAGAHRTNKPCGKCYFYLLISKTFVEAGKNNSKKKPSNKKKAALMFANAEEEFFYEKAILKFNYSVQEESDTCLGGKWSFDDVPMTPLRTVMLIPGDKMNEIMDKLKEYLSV
Chain of UniProt Q9NX46 (Q9NX46 whole entry, looked up): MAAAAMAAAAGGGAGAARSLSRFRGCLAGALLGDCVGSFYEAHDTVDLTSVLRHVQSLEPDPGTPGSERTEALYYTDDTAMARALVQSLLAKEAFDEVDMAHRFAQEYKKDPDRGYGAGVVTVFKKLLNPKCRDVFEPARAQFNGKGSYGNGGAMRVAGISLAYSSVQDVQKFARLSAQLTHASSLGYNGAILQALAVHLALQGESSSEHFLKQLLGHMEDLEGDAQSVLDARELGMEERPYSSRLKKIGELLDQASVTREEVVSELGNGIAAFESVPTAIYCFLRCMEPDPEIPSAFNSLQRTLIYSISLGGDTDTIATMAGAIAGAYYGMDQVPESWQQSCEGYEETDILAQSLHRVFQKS
Chain of UniProt O60566 (O60566 whole entry, looked up): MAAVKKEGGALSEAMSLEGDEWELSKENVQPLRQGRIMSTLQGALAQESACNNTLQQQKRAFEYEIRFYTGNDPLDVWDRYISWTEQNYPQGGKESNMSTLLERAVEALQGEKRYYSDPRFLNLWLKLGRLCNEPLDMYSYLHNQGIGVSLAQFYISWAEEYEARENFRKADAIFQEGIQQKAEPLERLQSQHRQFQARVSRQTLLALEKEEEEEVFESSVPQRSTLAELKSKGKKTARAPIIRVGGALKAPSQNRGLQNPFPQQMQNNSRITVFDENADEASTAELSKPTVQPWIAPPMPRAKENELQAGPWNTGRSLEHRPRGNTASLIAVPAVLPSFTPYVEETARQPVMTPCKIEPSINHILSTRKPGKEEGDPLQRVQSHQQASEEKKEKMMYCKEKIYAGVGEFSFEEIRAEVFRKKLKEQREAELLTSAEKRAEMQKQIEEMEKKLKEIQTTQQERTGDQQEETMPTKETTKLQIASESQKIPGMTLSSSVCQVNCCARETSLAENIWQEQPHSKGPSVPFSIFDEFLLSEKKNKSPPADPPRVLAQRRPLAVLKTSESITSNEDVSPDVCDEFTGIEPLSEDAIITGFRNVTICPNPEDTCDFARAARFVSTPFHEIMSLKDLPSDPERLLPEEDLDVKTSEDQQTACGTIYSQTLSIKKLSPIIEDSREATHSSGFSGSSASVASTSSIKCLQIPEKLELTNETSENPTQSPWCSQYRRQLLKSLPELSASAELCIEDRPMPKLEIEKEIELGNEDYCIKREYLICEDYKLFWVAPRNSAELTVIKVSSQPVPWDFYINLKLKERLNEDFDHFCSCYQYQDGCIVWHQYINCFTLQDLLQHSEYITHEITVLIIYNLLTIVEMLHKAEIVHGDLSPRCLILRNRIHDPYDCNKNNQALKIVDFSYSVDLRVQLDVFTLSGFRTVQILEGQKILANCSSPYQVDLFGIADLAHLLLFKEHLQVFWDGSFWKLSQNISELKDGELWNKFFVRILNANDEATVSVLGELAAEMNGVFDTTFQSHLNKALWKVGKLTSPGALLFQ
Chain of UniProt P54709 (P54709 whole entry, looked up): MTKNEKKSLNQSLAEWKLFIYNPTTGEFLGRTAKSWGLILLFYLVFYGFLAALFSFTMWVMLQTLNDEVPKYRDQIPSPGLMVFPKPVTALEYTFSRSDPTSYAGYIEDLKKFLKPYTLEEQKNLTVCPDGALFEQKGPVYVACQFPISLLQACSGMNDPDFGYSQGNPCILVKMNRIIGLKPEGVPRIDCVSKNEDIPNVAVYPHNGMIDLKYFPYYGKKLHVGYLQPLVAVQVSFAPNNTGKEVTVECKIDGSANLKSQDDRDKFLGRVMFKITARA
Chain of UniProt Q93050 (Q93050 whole entry, looked up): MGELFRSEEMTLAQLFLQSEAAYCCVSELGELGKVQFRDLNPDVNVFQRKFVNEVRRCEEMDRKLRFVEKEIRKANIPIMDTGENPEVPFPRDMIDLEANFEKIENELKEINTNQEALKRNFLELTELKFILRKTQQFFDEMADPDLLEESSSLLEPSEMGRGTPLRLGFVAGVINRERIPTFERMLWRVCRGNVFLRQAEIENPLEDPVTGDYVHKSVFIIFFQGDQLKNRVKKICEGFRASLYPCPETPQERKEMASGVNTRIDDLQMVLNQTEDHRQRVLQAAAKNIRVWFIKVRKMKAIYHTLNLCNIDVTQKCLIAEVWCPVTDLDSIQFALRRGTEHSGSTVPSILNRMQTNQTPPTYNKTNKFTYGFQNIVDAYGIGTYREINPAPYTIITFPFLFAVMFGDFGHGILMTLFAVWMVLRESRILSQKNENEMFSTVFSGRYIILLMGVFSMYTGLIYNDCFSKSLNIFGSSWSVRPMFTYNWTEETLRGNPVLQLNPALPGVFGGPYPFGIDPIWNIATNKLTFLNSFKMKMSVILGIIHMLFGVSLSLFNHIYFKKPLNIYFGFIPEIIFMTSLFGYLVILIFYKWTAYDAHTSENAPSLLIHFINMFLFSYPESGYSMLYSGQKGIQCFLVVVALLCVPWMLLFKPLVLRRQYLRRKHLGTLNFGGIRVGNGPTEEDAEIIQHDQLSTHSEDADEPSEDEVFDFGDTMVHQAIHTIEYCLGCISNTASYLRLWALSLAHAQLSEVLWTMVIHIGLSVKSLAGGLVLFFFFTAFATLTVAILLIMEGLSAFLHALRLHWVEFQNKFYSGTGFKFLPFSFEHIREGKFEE
Chain of UniProt Q9NRZ7 (Q9NRZ7 whole entry, looked up): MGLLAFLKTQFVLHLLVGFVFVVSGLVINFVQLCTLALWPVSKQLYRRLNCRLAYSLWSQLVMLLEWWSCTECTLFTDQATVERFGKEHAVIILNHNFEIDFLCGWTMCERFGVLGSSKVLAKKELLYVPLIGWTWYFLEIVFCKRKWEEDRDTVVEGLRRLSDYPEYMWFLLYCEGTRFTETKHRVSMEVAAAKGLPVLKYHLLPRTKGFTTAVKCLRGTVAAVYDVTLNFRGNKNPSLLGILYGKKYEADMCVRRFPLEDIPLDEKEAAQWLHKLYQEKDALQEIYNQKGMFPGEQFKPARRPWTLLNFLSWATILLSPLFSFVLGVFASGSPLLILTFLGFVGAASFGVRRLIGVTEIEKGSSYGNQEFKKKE
Chain of UniProt O00170 (O00170 whole entry, looked up): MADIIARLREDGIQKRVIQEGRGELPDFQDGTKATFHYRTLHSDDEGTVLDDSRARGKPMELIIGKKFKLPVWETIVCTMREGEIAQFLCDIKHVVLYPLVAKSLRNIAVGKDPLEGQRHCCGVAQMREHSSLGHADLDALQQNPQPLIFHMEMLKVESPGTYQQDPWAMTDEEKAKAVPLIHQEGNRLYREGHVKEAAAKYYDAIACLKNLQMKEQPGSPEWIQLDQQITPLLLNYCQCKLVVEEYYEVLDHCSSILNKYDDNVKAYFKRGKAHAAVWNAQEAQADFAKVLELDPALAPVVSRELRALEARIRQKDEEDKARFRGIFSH
Chain of UniProt Q02252 (Q02252 whole entry, looked up): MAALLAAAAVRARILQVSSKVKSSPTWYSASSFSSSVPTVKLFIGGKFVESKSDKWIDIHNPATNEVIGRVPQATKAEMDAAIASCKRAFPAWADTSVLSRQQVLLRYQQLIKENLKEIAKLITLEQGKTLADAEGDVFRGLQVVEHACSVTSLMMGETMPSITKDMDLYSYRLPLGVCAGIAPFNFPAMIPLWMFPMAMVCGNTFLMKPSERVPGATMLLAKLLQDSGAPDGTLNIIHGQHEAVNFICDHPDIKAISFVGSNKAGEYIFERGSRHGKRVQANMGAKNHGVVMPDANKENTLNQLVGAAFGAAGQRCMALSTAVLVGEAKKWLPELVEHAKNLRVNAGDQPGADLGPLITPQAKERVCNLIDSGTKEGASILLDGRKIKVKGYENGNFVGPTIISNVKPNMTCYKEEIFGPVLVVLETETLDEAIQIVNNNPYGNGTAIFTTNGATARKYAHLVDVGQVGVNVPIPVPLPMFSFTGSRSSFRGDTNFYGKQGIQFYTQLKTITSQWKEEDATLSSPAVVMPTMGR
Chain of UniProt P56211 (P56211 whole entry, looked up): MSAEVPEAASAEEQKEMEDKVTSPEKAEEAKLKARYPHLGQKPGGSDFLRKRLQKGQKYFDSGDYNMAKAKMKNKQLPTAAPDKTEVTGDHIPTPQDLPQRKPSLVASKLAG
Chain of UniProt Q9Y2Y0 (Q9Y2Y0 whole entry, looked up): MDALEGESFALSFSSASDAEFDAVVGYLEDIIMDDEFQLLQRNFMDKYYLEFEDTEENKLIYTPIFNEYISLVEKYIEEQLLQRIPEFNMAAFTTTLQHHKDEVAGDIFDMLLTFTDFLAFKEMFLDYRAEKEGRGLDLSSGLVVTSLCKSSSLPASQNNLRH
Chain of UniProt Q10589 (Q10589 whole entry, looked up): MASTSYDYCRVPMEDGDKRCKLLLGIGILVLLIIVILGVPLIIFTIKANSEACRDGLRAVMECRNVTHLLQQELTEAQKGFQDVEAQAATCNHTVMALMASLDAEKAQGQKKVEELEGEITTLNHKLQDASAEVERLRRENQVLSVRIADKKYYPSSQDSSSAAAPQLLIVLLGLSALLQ

log2 fold change, inactive:
ATP6V0A1 isoform 3 (UniProt Q93050) -0.195
ADPRHL2 (UniProt Q9NX46) -0.165
BUB1B isoform 3 (UniProt O60566) -0.095
ATP2A3 isoform 2 (UniProt Q93084) 0.059
ACIN1 (UniProt Q9UKV3) -0.038
AIP (UniProt O00170) -0.026
ATP1B3 (UniProt P54709) 0.048
ALDH9A1 (UniProt P49189) 0.045
ATP6V1C1 (UniProt P21283) -0.227
APPL1 (UniProt Q9UKG1) 0.003
AKAP8L (UniProt Q9ULX6) 0.031
ATP23 (UniProt Q9Y6H3) -0.014
ASNS (UniProt P08243) 0.02
ACTR1B (UniProt P42025) 0.011
ARPP19 (UniProt P56211) -0.018
ARHGAP1 (UniProt Q07960) 0.019
AGPAT3 isoform 3 (UniProt Q9NRZ7) 0.067
ATP13A2 (UniProt Q9NQ11) 0.082
ALDH6A1 (UniProt Q02252) 0.043
ATR (UniProt Q13535) 0.046
ARL2BP (UniProt Q9Y2Y0) -0.072
AUP1 (UniProt Q9Y679) -0.018
ADD1 isoform 3 (UniProt P35611) 0.023
BOP1 (UniProt Q14137) 0.036
ATP9B (UniProt O43861) -0.064
ABCC5 (UniProt O15440) 0.129
BST2 (UniProt Q10589) -0.063
AKT2 (UniProt P31751) 0.144
ABCA3 (UniProt Q99758) -0.034
ALG3 (UniProt Q92685) 0.103
BCCIP isoform 2 (UniProt Q9P287) 0.066
ABHD16A (UniProt O95870) 0.023
AKAP8 (UniProt O43823) 0.018
ARGLU1 (UniProt Q9NWB6) -0.232
ARFGAP1 (UniProt Q8N6T3) 0.001
AAR2 (UniProt Q9Y312) 0.043
